From PubChem BioAssay
L3MBTL1 inh – blocks human L3MBTL1 | AlphaScreen L3MBTL1–H3K9me1 peptide binding | Potency, µM (top dose mostly 57.1 µM), for the others: at the top dose activity, negative = inhibition, actives largely listed as inhibitors | hit rate 0.66% among 230,000 | AID 485360; further: nearly all actives have a fitted effect of over 60% in size
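AlphaScreen proximity signal between nickel-chelate acceptor and streptavidin donor beads (final 10 ug/mL) reports binding of 50 nM L3MBTL1 to 75 nM biotin-H3 K9me1 peptide; complex incubated with compounds 30 min at room temperature; cefsulodin titration as control.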
RECQ1 inh – RECQ1 (human) helicase inhibition; hit rate 0.54% among 240,000; AID 2549; RECQ1 DNA unwinding, red fluorescence kinetic read; Potency, µM (highest dose often 57.3 µM), without a hit: at the top dose activity, negative = inhibition, most hits filed as inhibitors;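 further: plate controls were vehicle for no effect and no enzyme for full effect; nearly all actives have a fitted effect of over 30% in size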
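RECQ1T1 50 nM; forked duplex (20 bp + 30-nt ss tails) 200 nM, ATP 2 mM final; pH 8.0, 2 mM MgCl2, 2.5 ug/ml poly(dI-dC); 15 min compound preincubation; discontinuous kinetic read over 2 h at RT.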
APEX1 inh – inhibitors of human APE1 endonuclease; P27695; AID 2517; recombinant APE1, TAMRA/BHQ-2 abasic DNA cleavage fluorescence; Potency, µM (titrated, usually from 65.8 µM), for inactives: at the highest dose activity change, negative = inhibition, most hits filed as inhibitors; hit rate 0.35% among 350,000;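 further: plate controls were vehicle for no effect and reference inhibitor for full effect; nearly all actives have a fitted effect of over 55% in size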
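Measures dequenching upon AP-site incision of a 5'-TAMRA/3'-BHQ-2 THF-containing duplex, 50 nM; human APE1 0.75 nM after 15 min room-temperature exposure to compound; kinetic three-point read at one-minute spacing.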
BLM inh – Bloom syndrome helicase (human) inhibition. P54132. recombinant BLM DNA unwinding, fluorescence dequenching. Potency, µM (doses to about 56.1 µM), inactives show at the top dose activity change, negative = inhibition, most hits filed as inhibitors. hit rate 0.2% among 350,000;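 further: plate controls were vehicle for no effect and no enzyme for full effect; nearly all actives have a fitted effect of over 35% in size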
* marks the source's active call; other numbers are inactive results; i = inactive; ? = inconclusive; · = no result shown; ! = not confirmed by another sample; [ ] = dose if it differs, or a comment. Shown are actives, neighbours in structure and some others; about 0.78% of the full set was active somewhere. The call rests on the fitted dose curve; in most records, active means well fitted curve in the direction sought with a large enough effect; inconclusive means small, poorly fitted or top-dose-only effect, or another doubt; inactive means no such curve, though single readings can be large; an effect the other way counts as inactive or inconclusive. Unless noted, on the % scale 0 is the no-effect control and ±100 the full control effect; potency means the concentration at half of the fitted maximal effect.

SMILES	L3MBTL1 inh	RECQ1 inh	APEX1 inh	BLM inh
CC(=O)OCC1=C(C(=O)O)N2C(=O)C(NC(=O)Cc3ccccc3)C2SC1 (configuration not stated)	·	·	·	-12%
CC(C(=O)Nc1ccc(C(=O)O)c(O)c1)N1C(=O)/C(=C\c2ccco2)SC1=S (configuration not stated)	·	·	21µM*	41%
O=C1CC(c2ccc(O)c(O)c2)Oc2c1ccc(O)c2O (configuration not stated)	·	1.6µM*	0.13µM*	4µM*
NS(=O)(=O)c1ccc(N/N=C2/CCCCC2C2CCCCC2)c([N+](=O)[O-])c1 (configuration not stated)	?	2µM*	-5%	-16%
CCN1C(=O)/C(=C/C=C2\N(CC)c3cc(S(=O)(=O)N(C)C)ccc3N2c2ccccc2)SC1=S	?	0.79µM*	-7%	50%
CC(NC1CCCCC1)C(=O)NN=C(c1ccccc1)c1ccccc1 (configuration not stated)	-6%	28µM*	-4%	-3%
O=C(O)CN1C(=O)/C(=C/c2ccc(N3CCCCC3)o2)SC1=S	32µM*	-3%	1%	-3%
CCc1cc(CNC(=O)c2ccc(OC3CCN(CCc4ccccc4)CC3)cc2)on1	·	·	12µM*	-6%
NC(=O)C1CCN(c2nc(-c3ccc(Cl)cc3)cs2)CC1	·	·	5%	·
COC(=O)C1=CN(Cc2ccc(OC)cc2)C=C(C(=O)OC)C1c1cccs1	170%	-21%	?	-14%
O=C(O)c1ccc2nc(-c3ccccc3)sc2c1	7%	1%	4%	1%
Cc1ccc(-n2c(CCC(=O)O)ccc2-c2cccs2)cc1Cl	·	·	·	-3%
Cc1ccc(NC(=O)CCN2C(=O)c3ccccc3Sc3ncccc32)c(Cl)c1	·	·	·	-4%
Cc1ccc(-c2no[n+]([O-])c2C#N)cc1	·	·	-5%	·
CO/N=C(/C(=O)N[C@@H]1C(=O)N2C(C(=O)O)=C(C[n+]3ccc(N)n3CCO)CS[C@H]12)c1csc(N)n1	·	·	·	4%
CCOc1cc(CNc2ccc(N3CCCCC3)cc2)cc(Br)c1OCC(=O)NC(C)(C)C	28µM*	-11%	-1%	-9%
C=CCN(CC=C)C(=S)Nc1ccc2nsnc2c1	8.9µM*	-4%	-12%	3.5µM*
Cc1c(C(=O)Nc2cccc(C#N)c2)sc2nc3n(c(=O)c12)CCCCC3	·	·	·	-1%
CCC(=O)NC(c1ccc(C)cc1)c1cc([N+](=O)[O-])c2cccnc2c1O (configuration not stated)	22µM*	-1%	-3%	-18%
Cn1nc(-c2ccc(Cl)cc2)nc2c(=O)n(C)c(=O)nc1-2	?	1.6µM*	?	5.6µM*
CCCCC(C=O)CC (configuration not stated)	·	-4%	-4%	·
COc1ccc(-c2nnc3sc(-c4ccco4)nn23)cc1OC	·	1%	-11%	1%
COc1ccc(F)cc1S(=O)(=O)Nc1ccc2c(c1)CCCN2C(=O)c1cccs1	·	·	·	-3%
Cc1ccc(C2CC(=O)NC(SCc3ccccc3)=C2C#N)o1 (configuration not stated)	18µM*	5%	4%	-8%
O=C1NN(c2ccccc2)C(=O)/C1=C\c1ccc(-c2cc([N+](=O)[O-])ccc2O)o1	?	28µM*	6%	-6%
SMILES	L3MBTL1 inh	RECQ1 inh	APEX1 inh	BLM inh
C/C(=N/Nc1ccc(C(=O)O)cc1)c1ccc(O)c(O)c1O	14µM*	0%	?	-1%
Cc1nnc(NC(=O)C2CCN(S(=O)(=O)c3cc([N+](=O)[O-])ccc3Cl)CC2)o1	25µM*	·	-7%	·
C[C@@H]1O[C@@H](Oc2c(-c3cc(O)c(O)c(O)c3)oc3cc(O)cc(O)c3c2=O)[C@H](O)[C@H](O)[C@H]1O	?	28µM*!	?	-2%
CCc1ccc(S(=O)(=O)/N=C2\C=C(Nc3ccc(O)cc3)C(=O)c3ccccc32)cc1	·	·	2%	-28%
O=[N+]([O-])c1cc(CN2CCN(c3ccccc3)CC2)c(O)c2ncccc12	4µM*	i	-8%	-1%
O=C(O)c1cccc(-c2ccc(/C=N/Nc3nn[nH]n3)o2)c1	20µM*	1%	-17%	6%
O=C(Cn1c(=O)nc(-c2ccccc2)c2cc(Cl)ccc21)NCc1ccccc1	·	·	·	1%
O=C(O)c1ccccc1NC(=S)NC(=O)c1sc2ccccc2c1Cl	·	0%	1%	1%
Cc1cc(C)c(S(=O)(=O)/N=C2\C=C(Nc3ccc(C(=O)O)cc3)C(=O)c3ccccc32)c(C)c1	·	·	-22%	?
Cc1cc(C)cc(-n2ccn(Cc3ccc(F)cc3)c(=O)c2=O)c1	·	·	·	-4%
Cc1cccc(N2CCN(C(=O)CSc3ccsc3[N+](=O)[O-])CC2C)c1 (configuration not stated)	32µM*	-8%	-1%	-17%
Cc1ccc(CNc2ncc(N3CCCCC3)cn2)cc1	·	·	13%	·
